Assay [1] is described as follows: NCI Yeast Anticancer Drug Screen. Data for the rad50 strain (AID 155).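 Further: 0% = growth of vehicle-only cultures of the same strain.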 To be noted: S. cerevisiae rad50 strain growth inhibition, stronger effect = higher value. The method, boiled down: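 DNA repair mutant yeast, compound exposure, growth read-out; inhibition is taken relative to vehicle.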
Assay [2] is described as follows: NCI Yeast Anticancer Drug Screen. Data for the mec2-1 strain (AID 157). The note with it: S. cerevisiae mec2-1 strain, stronger effect = higher value. The method, boiled down:
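Yeast mec2-1 mutant treated with compound. Readout: growth inhibition vs vehicle controls.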

The nature of assay [3]: NCI Yeast Anticancer Drug Screen. Data for the sgs1 mgt1 strain (AID 161).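 Further: 0% = growth of cultures given vehicle only.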 To be noted: S. cerevisiae sgs1 mgt1 strain, stronger effect = higher value. The essentials: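 Genetically altered yeast, compound exposure, growth inhibition relative to vehicle.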
Assay [4] can be described thus: NCI Yeast Anticancer Drug Screen. Data for the cln2 rad14 strain (AID 165).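 Further: 0% = growth equal to vehicle treated cultures.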 To be noted: S. cerevisiae cln2 rad14 strain, stronger effect = higher value. The essentials: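 cln2 rad14 yeast strain; compound exposure; growth inhibition read vs vehicle controls.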
Assay [5] is described as follows: NCI Yeast Anticancer Drug Screen. Data for the bub3 strain (AID 167). The note with it: S. cerevisiae bub3 mutant strain, stronger effect = higher value. The essentials:
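In this screen, a yeast mutant lacking normal mitotic checkpoint function is challenged with compound. Relative growth versus vehicle gives the inhibition value.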

Assay [6] can be described thus: NCI Yeast Anticancer Drug Screen. Data for the mlh1 rad18 strain (AID 175). To be noted: S. cerevisiae mlh1 rad18 strain growth inhibition, stronger effect = higher value. The method, boiled down:
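Yeast w/ defined DNA-repair lesions; compound exposure; growth vs vehicle controls → % inhibition.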

Setting [7] is: at 5.0 µM (retest, dose inferred, filed as 0.5).
Setting [8] is: at 50.0 µM (retest, dose inferred, filed as 5.0).

Structures are written as SMILES. About 79,000 compounds went through this panel and 15% of them were active in at least one assay; those are over-represented in the sample as a whole. Unmarked numbers belong to inactive results. The source made the active and inactive calls. No stated cut-off is given here; in the data, active means growth inhibition above about 70%; inactive means the rest.

As to `CC(C)OCc1cccc2ccnc(COC(C)C)c12`, the growth inhibition in assay [1] (setting [7]) was -20%; in assay [1] (setting [8]), 53%; in assay [1] (at 50.0 µM) it was 20.8%; in assay [2] (setting [7]), 8%; in assay [2] (setting [8]), 14%; in assay [2] (at 50.0 µM) it was 25.6%. Also, the growth inhibition is -10% in assay [3] (setting [7]); 35% in assay [3] (setting [8]); 24.9% in assay [3] (at 50.0 µM); -15% in assay [4] (setting [7]); 87% (active) in assay [4] (setting [8]); 20.6% in assay [4] (at 50.0 µM). The growth inhibition in assay [5] (setting [7]) is -11%; in assay [5] (setting [8]), 91% (active); in assay [5] (at 50.0 µM), 20.2%; in assay [6] (setting [7]), 28%; in assay [6] (setting [8]), 50%; in assay [6] (at 50.0 µM), 25.1%.

For `ONC1=Nc2ccccc2OCc2cc(Br)c(Br)cc2COc2ccccc2N=C1NO`, the growth inhibition was 22% in assay [1] (setting [7]); 96% (active) in assay [1] (setting [8]); 88% (active) in assay [1] (at 50.0 µM); 19% in assay [2] (setting [7]); 98% (active) in assay [2] (setting [8]); 91.1% (active) in assay [2] (at 50.0 µM). Further, the growth inhibition is 18% in assay [3] (setting [7]); 89% (active) in assay [3] (setting [8]); 91.5% (active) in assay [3] (at 50.0 µM); -1% in assay [4] (setting [7]); 81% (active) in assay [4] (setting [8]); 89.4% (active) in assay [4] (at 50.0 µM). Besides, the growth inhibition was 13% in assay [5] (setting [7]); 91% (active) in assay [5] (setting [8]); 90.9% (active) in assay [5] (at 50.0 µM); 31% in assay [6] (setting [7]); 97% (active) in assay [6] (setting [8]); 87.9% (active) in assay [6] (at 50.0 µM).

Turning to `O=C1C(=O)c2cc(Br)cc([N+](=O)[O-])c2-c2ccc(Br)cc21`, the growth inhibition in assay [1] (setting [7]) is 68%; in assay [1] (setting [8]), 96% (active); in assay [1] (at 50.0 µM), 95.5% (active); in assay [2] (setting [7]), 52%; in assay [2] (setting [8]) it was 96% (active); in assay [2] (at 50.0 µM), 98.3% (active). Further, the growth inhibition in assay [3] (setting [7]) was 83% (active); in assay [3] (setting [8]) it was 93% (active); in assay [3] (at 50.0 µM) it was 97.1% (active); in assay [4] (setting [7]), 21%; in assay [4] (setting [8]) it was 92% (active); in assay [4] (at 50.0 µM), 96.6% (active). The growth inhibition was 38% in assay [5] (setting [7]); 94% (active) in assay [5] (setting [8]); 98.3% (active) in assay [5] (at 50.0 µM); 89% (active) in assay [6] (setting [7]); 97% (active) in assay [6] (setting [8]); 98.4% (active) in assay [6] (at 50.0 µM).

With `c1ccc(-c2ccc(-c3ccc(C4=NCCN4)cc3)o2)cc1`, the growth inhibition is 13% in assay [1] (setting [7]); 91% (active) in assay [1] (setting [8]); 95.7% (active) in assay [1] (at 50.0 µM); 16% in assay [2] (setting [7]); 79% (active) in assay [2] (setting [8]); 95% (active) in assay [2] (at 50.0 µM). Besides, the growth inhibition was -1% in assay [3] (setting [7]); 51% in assay [3] (setting [8]); 96.8% (active) in assay [3] (at 50.0 µM); -21% in assay [4] (setting [7]); 70% (active) in assay [4] (setting [8]); 89% (active) in assay [4] (at 50.0 µM). Further, the growth inhibition in assay [5] (setting [7]) is 4%; in assay [5] (setting [8]), 86% (active); in assay [5] (at 50.0 µM) it was 95.8% (active); in assay [6] (setting [7]) it was 3%; in assay [6] (setting [8]), 95% (active); in assay [6] (at 50.0 µM), 97.5% (active).

With `COC1=CC(=O)c2c(O)c3c(c(O)c2C1=O)OC1(Oc2c(cc4cc(C)oc(=O)c4c2O)CC1O)C3O` (configuration not stated), the growth inhibition was 96% (active) in assay [1] (setting [7]); 97% (active) in assay [1] (setting [8]); 91.1% (active) in assay [1] (at 50.0 µM); 98% (active) in assay [2] (setting [7]); 99% (active) in assay [2] (setting [8]); 92.5% (active) in assay [2] (at 50.0 µM). The growth inhibition in assay [3] (setting [7]) is 97% (active); in assay [3] (setting [8]) it was 98% (active); in assay [3] (at 50.0 µM), 92.8% (active); in assay [4] (setting [7]), 98% (active); in assay [4] (setting [8]), 99% (active); in assay [4] (at 50.0 µM) it was 90.5% (active). Further, the growth inhibition was 99% (active) in assay [5] (setting [7]); 99% (active) in assay [5] (setting [8]); 91% (active) in assay [5] (at 50.0 µM); 97% (active) in assay [6] (setting [7]); 98% (active) in assay [6] (setting [8]); 91% (active) in assay [6] (at 50.0 µM).

As for `CC1(c2ccc3ccccc3c2)C(C#N)(C#N)C1(C#N)C#N`, the growth inhibition is 87% (active) in assay [1] (setting [7]); 92% (active) in assay [1] (setting [8]); 91.4% (active) in assay [1] (at 50.0 µM); 94% (active) in assay [2] (setting [7]); 94% (active) in assay [2] (setting [8]); 92% (active) in assay [2] (at 50.0 µM). Moreover, the growth inhibition in assay [3] (setting [7]) is 97% (active); in assay [3] (setting [8]) it was 96% (active); in assay [3] (at 50.0 µM), 88% (active); in assay [4] (setting [7]) it was 62%; in assay [4] (setting [8]), 93% (active); in assay [4] (at 50.0 µM) it was 83.2% (active). In addition, the growth inhibition was 96% (active) in assay [5] (setting [7]); 93% (active) in assay [5] (setting [8]); 91.2% (active) in assay [5] (at 50.0 µM); 97% (active) in assay [6] (setting [7]); 93% (active) in assay [6] (setting [8]); 87.7% (active) in assay [6] (at 50.0 µM).

Turning to `CC(=O)N(C1=CC(=O)c2ccccc2C1=O)c1ccc(Cl)cc1`, the growth inhibition in assay [1] (setting [7]) was 95% (active); in assay [1] (setting [8]), 97% (active); in assay [1] (at 50.0 µM) it was 96.7% (active); in assay [2] (setting [7]), 92% (active); in assay [2] (setting [8]), 98% (active); in assay [2] (at 50.0 µM) it was 95% (active). The growth inhibition is 95% (active) in assay [3] (setting [7]); 97% (active) in assay [3] (setting [8]); 95.2% (active) in assay [3] (at 50.0 µM); 52% in assay [4] (setting [7]); 98% (active) in assay [4] (setting [8]); 90.8% (active) in assay [4] (at 50.0 µM). In addition, the growth inhibition in assay [5] (setting [7]) was 89% (active); in assay [5] (setting [8]), 98% (active); in assay [5] (at 50.0 µM) it was 90.5% (active); in assay [6] (setting [7]), 92% (active); in assay [6] (setting [8]), 98% (active); in assay [6] (at 50.0 µM), 93.5% (active).

As for `CC1=Nc2ccccc2C1C(Cc1ccccc1N)c1c(C)[nH]c2ccccc12` (configuration not stated), the growth inhibition in assay [1] (setting [7]) is 15%; in assay [1] (setting [8]), 97% (active); in assay [1] (at 50.0 µM), 95.6% (active); in assay [2] (setting [7]) it was 16%; in assay [2] (setting [8]), 95% (active); in assay [2] (at 50.0 µM) it was 95.4% (active). The growth inhibition in assay [3] (setting [7]) was 11%; in assay [3] (setting [8]), 90% (active); in assay [3] (at 50.0 µM), 88.8% (active); in assay [4] (setting [7]) it was 15%; in assay [4] (setting [8]) it was 98% (active); in assay [4] (at 50.0 µM), 94.5% (active). The growth inhibition was 7% in assay [5] (setting [7]); 95% (active) in assay [5] (setting [8]); 89.6% (active) in assay [5] (at 50.0 µM); 11% in assay [6] (setting [7]); 96% (active) in assay [6] (setting [8]); 97% (active) in assay [6] (at 50.0 µM).

As to `CNc1c(C(=O)Nc2ccccc2)c(=O)n(C)c(=O)n1C`, the growth inhibition in assay [1] (setting [7]) was 99% (active); in assay [1] (setting [8]), 99% (active); in assay [1] (at 50.0 µM) it was 62.9%; in assay [2] (setting [7]), 100% (active); in assay [2] (setting [8]), 99% (active); in assay [2] (at 50.0 µM) it was 81% (active). In addition, the growth inhibition in assay [3] (setting [7]) was 99% (active); in assay [3] (setting [8]), 99% (active); in assay [3] (at 50.0 µM) it was 32.8%; in assay [4] (setting [7]), 99% (active); in assay [4] (setting [8]), 99% (active); in assay [4] (at 50.0 µM), 2.3%. Also, the growth inhibition in assay [5] (setting [7]) is 99% (active); in assay [5] (setting [8]), 99% (active); in assay [5] (at 50.0 µM) it was 90.8% (active); in assay [6] (setting [7]) it was 99% (active); in assay [6] (setting [8]), 99% (active); in assay [6] (at 50.0 µM), 74.5% (active).

The values above are taken from PubChem BioAssay (NCI).
